Shown are actives, neighbours in structure and some others; about 0.78% of the full set was active somewhere.
APE1 inh: qHTS Assay for Inhibitors of the Human Apurinic/apyrimidinic Endonuclease 1 (APE1) | 350,000 tested, 0.35% active | DNA repair nuclease/redox regulator APEX1 (Homo sapiens), P27695 | Potency, µM (highest dose often 65.8 µM), inactives show at the top dose activity change, negative = inhibition, most hits filed as inhibitors | recombinant APE1, TAMRA/BHQ-2 abasic DNA cleavage fluorescence;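 also: plate controls were vehicle for no effect and reference inhibitor for full effect; nearly all actives have a fitted effect of over 55% in size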
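Quantitative HTS: incision of a TAMRA/BHQ-2 double-stranded substrate bearing a tetrahydrofuran abasic site by 0.75 nM APE1 raises fluorescence. Substrate 50 nM final, added after 15 min compound preincubation at room temperature; progress as third-minus-first kinetic read difference.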
L3MBTL1 inh-1: qHTS Assay for the Inhibitors of L3MBTL1; Lethal(3)malignant brain tumor-like protein 1 (Homo sapiens), Q9Y468; Potency, µM (doses to about 57.1 µM), for the others: at the top dose activity, negative = inhibition, usual class: inhibitors; AID 485360, 2010; AlphaScreen L3MBTL1–H3K9me1 peptide binding; 230,000 tested, 0.66% active; also: % is scaled to controls: 0 for no effect and ±100 for the full control effect; nearly all actives have a fitted effect of over 60% in size
Target sequence (Q9Y468 whole entry, looked up): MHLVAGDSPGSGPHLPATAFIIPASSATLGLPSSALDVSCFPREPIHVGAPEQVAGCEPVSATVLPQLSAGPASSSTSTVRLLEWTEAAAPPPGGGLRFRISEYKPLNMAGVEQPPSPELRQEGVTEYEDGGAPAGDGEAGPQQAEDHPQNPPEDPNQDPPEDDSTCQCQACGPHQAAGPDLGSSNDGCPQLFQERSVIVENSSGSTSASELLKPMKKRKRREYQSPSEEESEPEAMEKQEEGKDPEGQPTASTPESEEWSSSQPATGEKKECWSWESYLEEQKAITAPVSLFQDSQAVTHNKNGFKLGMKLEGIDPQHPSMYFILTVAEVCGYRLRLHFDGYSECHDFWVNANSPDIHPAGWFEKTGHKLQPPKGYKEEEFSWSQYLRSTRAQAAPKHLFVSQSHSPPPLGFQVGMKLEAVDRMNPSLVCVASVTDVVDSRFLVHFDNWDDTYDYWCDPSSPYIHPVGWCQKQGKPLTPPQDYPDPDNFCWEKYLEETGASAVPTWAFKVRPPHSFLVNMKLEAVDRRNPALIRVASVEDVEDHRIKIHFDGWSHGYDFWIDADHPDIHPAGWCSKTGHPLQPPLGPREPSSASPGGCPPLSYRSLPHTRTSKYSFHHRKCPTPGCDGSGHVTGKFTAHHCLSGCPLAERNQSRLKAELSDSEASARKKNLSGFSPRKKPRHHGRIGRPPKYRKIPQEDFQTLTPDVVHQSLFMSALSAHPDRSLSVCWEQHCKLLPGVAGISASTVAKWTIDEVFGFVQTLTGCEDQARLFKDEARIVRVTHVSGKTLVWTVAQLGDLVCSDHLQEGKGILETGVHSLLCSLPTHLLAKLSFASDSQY
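AlphaScreen assay: L3MBTL1 (50 nM final) was preincubated 30 min at room temperature with biotinylated H3(1-15)K9me1 peptide (75 nM final), then 30 min with library compounds; streptavidin donor and nickel chelate acceptor beads (10 ug/mL final) added, 30 min dark.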
BLM helicase inh: qHTS Assay for Inhibitors of Bloom's syndrome helicase (BLM) | RecQ-like DNA helicase BLM (Homo sapiens), P54132 | recombinant BLM DNA unwinding, fluorescence dequenching | Potency, µM (highest dose often 56.1 µM), without a hit: at the top dose activity change, negative = inhibition, usual class: inhibitors | 350,000 tested, 0.2% active | AID 2528, 2010;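 also: plate controls were vehicle for no effect and no enzyme for full effect; nearly all actives have a fitted effect of over 35% in size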
RECQ1 inh: qHTS Assay for Inhibitors of RecQ-Like Dna Helicase 1 (RECQ1); Potency, µM (series often up to 57.3 µM), for the others: at the highest dose activity, negative = inhibition, most hits filed as inhibitors; ATP-dependent DNA helicase Q1 (Homo sapiens), P46063; RECQ1 DNA unwinding, red fluorescence kinetic read; 240,000 tested, 0.54% active; AID 2549, 2010;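 also: plate controls were vehicle for no effect and no enzyme for full effect; nearly all actives have a fitted effect of over 30% in size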
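RECQ1T1 50 nM; forked duplex (20 bp + 30-nt ss tails) 200 nM, ATP 2 mM final; pH 8.0, 2 mM MgCl2, 2.5 ug/ml poly(dI-dC); 15 min compound preincubation; discontinuous kinetic read over 2 h at RT.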
L3MBTL1 inh-2: qHTS Assay for the Inhibitors of L3MBTL1: Hit Validation | shares compounds with L3MBTL1 inh-1 | L3MBTL1 methyl-lysine binding inhibition, biochemical qHTS | Potency, µM, most hits filed as inhibitors | 500 tested, 91% active | AID 540279, 2011; also: nearly all actives have a fitted effect of over 70% in size
L3MBTL1 ctr: qHTS Assay for the Inhibitors of L3MBTL1: Hit Validationin AlphaScreen Counterscreen; AlphaScreen counterscreen, signal inhibition; 500 tested, under 10 active; Potency, µM (top dose mostly 57.1 µM), without a hit: at the top dose activity change, negative = inhibition, hits mostly inhibitors; AID 602224, 2012; shares compounds with L3MBTL1 inh-1; also: 0% is about no effect
* = called active by the depositor; i = inactive; ? = inconclusive; nt = not tested or not shown. Calls follow the shape of the dose curve; as a rule, active = well fitted curve in the direction sought with a large enough effect; inconclusive = small, poorly fitted or top-dose-only effect, or another doubt; inactive = no such curve, though single readings can be large; an effect the other way counts as inactive or inconclusive. Potency is read from the fitted curve at half-maximal effect.

SMILES	APE1 inh	L3MBTL1 inh-1	BLM helicase inh	RECQ1 inh	L3MBTL1 inh-2	L3MBTL1 ctr
Cc1ccc(N2NC(=O)/C(=C/c3ccc(-c4ccc(Cl)c(C(=O)O)c4)o3)C2=O)cc1	1%	28µM*	-3%	-3%	11*	-2%
CC(=O)Oc1cc(C(=O)OCC(=O)N2CCc3ccccc3C2)cc(OC(C)=O)c1OC(C)=O	5.3µM*	8.9µM*	nt	nt	3*	3%
O=c1cc(-c2ccccc2Cl)c2c([nH]1)CCC2	-6%	28µM*	-7%	9%	?	8%
Cc1ccc(/C=C2\SC(=S)N(C3CCS(=O)(=O)C3)C2=O)o1 (configuration not stated)	4%	25µM*	-6%	-6%	21*	-4%
N#Cc1nc(COc2ccccc2Cl)oc1N1CCCC1	-2%	28µM*	-11%	i	?	?
C=Cc1ccccc1C=C	3%	nt	nt	15%	nt	nt
O=C(O)/C=C/c1nc(-c2ccccc2)n2ccccc12	1%	18µM*	16%	2%	?	-15%
Cc1cc(C)c2nc(N3C(=O)C(O)=C(C(=O)c4ccco4)C3c3cccc(O)c3)sc2c1 (configuration not stated)	-17%	32µM*	nt	nt	24*	0%
Cc1ccc2c(CC(=O)OCC(=O)N(CC(C)C)c3c(N)n(Cc4ccccc4)c(=O)[nH]c3=O)coc2c1	-28%	32µM*	nt	nt	21*	9%
Cn1nc2c(c1C(=O)O)CCCC2	?	5.6µM*	-1%	-3%	15*	15%
COc1ccc2[nH]c(=O)c(C(=O)O)cc2c1	-3%	nt	-2%	i	nt	nt
O=C(Cn1c(-c2cccs2)cc2ccccc21)NCCCN1CCN(c2cccc(Cl)c2)CC1	nt	nt	-8%	nt	nt	nt
Cc1cccc(-c2nc(C(N)=O)c3c(n2)n(-c2ccc4c(c2)OCO4)c(=O)n3C)c1	nt	nt	-10%	nt	nt	nt
CC1O[C@@H](OC2C(COC3OC(CO)C(O)[C@H](O)C3O)OC(OC3CC[C@]4(C)C(CC[C@@]5(C)[C@@H]4CC=C4[C@@H]6CC(C)(C)CC[C@]6(CO)C(O)C[C@]45C)C3(C)C)C(O)C2O)C(O)C(O)C1O (some centres not stated)	-19%	-8%	nt	nt	nt	nt
CN(C)c1ccc(C(CNC(=O)c2ccccc2)N2CCc3ccccc32)cc1 (configuration not stated)	nt	nt	-9%	nt	nt	nt
COc1ccc(/C(C)=N/Nc2ccc(C(=O)O)cc2)cc1OC	-3%	-1%	-5%	0%	nt	nt
O=C(CSc1nnc(-c2ccccn2)o1)Nc1ccccc1Cl	9%	nt	0%	nt	nt	nt
COc1ccc(-c2nnc3n2N=C(c2ccc(OC)c(OC)c2)CS3)c(OC)c1	-5%	nt	-5%	-2%	nt	nt
COc1ccc(OC)c(/C=C2\S/C(=N/NC(=O)c3ccc4ccccc4c3)NC2=O)c1	4%	-7%	-28%	-13%	nt	nt
COc1cccc(SCc2noc(C(=O)NC(C)C)c2C(=O)O)c1	1%	6%	0%	-1%	nt	nt
CCCCCCNC(=O)c1cc(-c2ccco2)nc2ccccc12	10%	14µM*	-12%	i	7.5*	8%
CCNc1nc(NCC)n2c(SCC(=O)Nc3ccc(F)cc3)nnc2n1	12µM*	28µM*	nt	nt	?	18%
O=C(CSc1nnc(COc2ccccc2)n1Cc1ccco1)NCc1ccco1	?	?	-25%	-22%	nt	nt
CC1CCN(Cc2c(O)ccc3c2O/C(=C\c2ccco2)C3=O)CC1	3%	10µM*	-1%	-2%	27*	-2%
Cc1oc(-c2ccc(F)cc2)cc1-c1nn2c(-c3ccoc3C)nnc2s1	?	18µM*	?	?	6*	6%
